# In the supplement of paper PMC12494721:
# Where a name gives a salt, the structure may show the parent alone.
# System: Escherichia coli IAI1
# Test: growth (OD595) fold change vs plate DMSO controls (fold change (ratio)); higher = more growth
# Conditions: incubation time: 27 h, anaerobic, 37 °C
# Procedure, shortened: (§1)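 Each value is the mean of 2 biological replicates, and fold changes above 1.5 were set to NA. The underlying readings were taken at 595 nm from shaken anaerobic mGAM cultures in 96-well plates after 27 h at 37 °C. They were blank-subtracted, corrected for compound background using 20 µM compound solutions in water, and converted to OD with a calibration factor of 5. Growth is the fold change relative to the median of the plate DMSO controls.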
row,SMILES,growth
1,O=C(O)CCNC(=O)c1ccccc1 [Betamipron] (20 µM),0.817
2,CCc1c2c(nc3ccc(OC(=O)N4CCC(N5CCCCC5)CC4)cc13)-c1cc3c(c(=O)n1C2)COC(=O)[C@]3(O)CC [Irinotecan hydrochloride trihydrate] (20 µM),1.05
3,Nc1nc2c(ncn2COCCO)c(=O)[nH]1 [Acyclovir] (20 µM),1.05
4,Nc1ncn(C2OC(CO)C(O)C2O)c(=O)n1 (centres undefined) [Azacytidine-5] (20 µM),0.811
5,CCN(CC)CCNC(=O)c1ccc(N)cc1 [Procainamide hydrochloride] (20 µM),0.979
6,O=C(O)c1cn(C2CC2)c2cc(N3CCNCC3)c(F)cc2c1=O [Ciprofloxacin hydrochloride monohydrate] (20 µM),0
7,COc1cc(Cc2cnc(N)nc2N)cc(OC)c1OC [Trimethoprim] (20 µM),0.272
8,O=C1C(=O)c2ccccc2C(O)=C1C1CCC(c2ccc(Cl)cc2)CC1 (centres undefined) [Atovaquone] (20 µM),1.02
9,OC(c1cc(C(F)(F)F)nc2c(C(F)(F)F)cccc12)C1CCCCN1 (centres undefined) [Mefloquine hydrochloride] (20 µM),0.858
10,CC[C@]12CCCN3CCc4c(n(c5ccccc45)[C@@](O)(C(=O)OC)C1)[C@@H]32 [Vincamine] (20 µM),1.01
11,Cc1noc(NS(=O)(=O)c2ccc(N)cc2)c1C [Sulfisoxazole] (20 µM),1.03
12,Cc1ccc(NC(=O)c2ccc(CN3CCN(C)CC3)cc2)cc1Nc1nccc(-c2cccnc2)n1 [Imatinib] (20 µM),1.07
13,COc1cc2nc(N3CCN(C(=O)c4ccco4)CC3)nc(N)c2cc1OC [Prazosin hydrochloride] (20 µM),1.09
14,CCOC(=O)C1=C(COCCN)NC(C)=C(C(=O)OC)C1c1ccccc1Cl (centres undefined) [Amlodipine] (20 µM),1
15,CO/N=C(\C(=O)N[C@@H]1C(=O)N2C(C(=O)O)=C(C[N+]3(C)CCCC3)CS[C@H]12)c1csc(N)n1 [Cefepime hydrochloride] (20 µM),0
16,CCn1cc(C(=O)O)c(=O)c2cc(F)c(N3CCN(C)CC3)cc21 [Pefloxacin] (20 µM),0.0501
17,CN(CCOc1ccc(NS(C)(=O)=O)cc1)CCc1ccc(NS(C)(=O)=O)cc1 [Dofetilide] (20 µM),0.972
18,O=C1C(CC[S+]([O-])c2ccccc2)C(=O)N(c2ccccc2)N1c1ccccc1 (centres undefined) [Sulfinpyrazone] (20 µM),0.972
19,CCOC(=O)C1=C(C)NC(C)=C(C(=O)OC)C1c1cccc(Cl)c1Cl (centres undefined) [Felodipine] (20 µM),1.09
20,COc1c(N2C[C@@H]3CCCN[C@@H]3C2)c(F)cc2c(=O)c(C(=O)O)cn(C3CC3)c12 [Moxifloxacin] (20 µM),0.0497
21,C[C@H]1COc2c(N3CCN(C)CC3)c(F)cc3c(=O)c(C(=O)O)cn1c23 [Levofloxacin] (20 µM),0.012
22,NC(=O)c1cc[n+](CC2=C(C(=O)O)N3C(=O)[C@@H](NC(=O)C(c4ccccc4)S(=O)(=O)[O-])[C@H]3SC2)cc1 (some centres undefined) [Cefsulodin Sodium Salt Hydrate] (20 µM),1.04
23,CO[C@@]1(NC(=O)CSCC#N)C(=O)N2C(C(=O)O)=C(CSc3nnnn3C)CS[C@@H]21 [Cefmetazole sodium salt] (20 µM),0.0115
24,CCN1CCN(C(=O)N[C@@H](C(=O)N[C@@H]2C(=O)N3C(C(=O)O)=C(CSc4nnnn4C)CS[C@H]23)c2ccc(O)cc2)C(=O)C1=O [Cefoperazone dihydrate] (20 µM),0.0154
25,CC/C(=C(\c1ccccc1)c1ccc(OCCN(C)C)cc1)c1ccccc1 [Tamoxifen citrate] (20 µM),1.06
26,C#C[C@]1(O)CC[C@H]2[C@@H]3CCC4=CCCC[C@@H]4[C@H]3CC[C@@]21C [Lynestrenol] (20 µM),1.17

# System: Klebsiella aerogenes DSM 30053
# Test: as above
# Conditions: incubation time: 27 h, anaerobic, 37 °C
# Procedure, shortened: as §1
row,SMILES,growth
1,CC(=O)Nc1ccc(O)cc1 [Acetaminophen] (20 µM),0.999
2,CC(C)(C)CC(C)(C)c1ccc(OCCOCC[N+](C)(C)Cc2ccccc2)cc1 [Benzethonium chloride] (20 µM),1.02
3,C[C@H]1[C@H](NC(=O)/C(=N\OC(C)(C)C(=O)O)c2csc(N)n2)C(=O)N1S(=O)(=O)O [Aztreonam] (20 µM),0.662
4,Nc1ccn([C@@H]2CS[C@H](CO)O2)c(=O)n1 [Lamivudine] (20 µM),0.992
5,Cc1nnc(SCC2=C(C(=O)O)N3C(=O)[C@@H](NC(=O)Cn4cnnn4)[C@H]3SC2)s1 [Cefazolin sodium salt] (20 µM),1.13
6,CN(C)CCCN1c2ccccc2CCc2ccccc21 [Imipramine hydrochloride] (20 µM),1.08
7,Clc1ccccc1CN1CCc2sccc2C1 [Ticlopidine hydrochloride] (20 µM),0.958
8,COc1ccc(CCN(C)CCCC(C#N)(c2ccc(OC)c(OC)c2)C(C)C)cc1OC (centres undefined) [Verapamil hydrochloride] (20 µM),0.758
9,Cc1cnc(NC(=O)C2=C(O)c3ccccc3S(=O)(=O)N2C)s1 [Meloxicam] (20 µM),0.98
10,C=C[C@H]1CN2CC[C@H]1C[C@@H]2[C@@H](O)c1ccnc2ccc(OC)cc12 [Quinidine hydrochloride monohydrate] (20 µM),0.966
11,C[C@H](CS)C(=O)N1CCC[C@H]1C(=O)O [Captopril] (20 µM),1
12,"CC(C)Cc1ccc([C@H](C)C(=O)O)cc1 [(S,+) Ibuprofen] (20 µM)",1.16
13,O=C(O)CCNC(=O)c1ccccc1 [Betamipron] (20 µM),0.813
14,CCc1c2c(nc3ccc(OC(=O)N4CCC(N5CCCCC5)CC4)cc13)-c1cc3c(c(=O)n1C2)COC(=O)[C@]3(O)CC [Irinotecan hydrochloride trihydrate] (20 µM),0.974
15,Nc1nc2c(ncn2COCCO)c(=O)[nH]1 [Acyclovir] (20 µM),1
16,Nc1ncn(C2OC(CO)C(O)C2O)c(=O)n1 (centres undefined) [Azacytidine-5] (20 µM),0.974
17,CCN(CC)CCNC(=O)c1ccc(N)cc1 [Procainamide hydrochloride] (20 µM),1.2
18,O=C(O)c1cn(C2CC2)c2cc(N3CCNCC3)c(F)cc2c1=O [Ciprofloxacin hydrochloride monohydrate] (20 µM),0
19,COc1cc(Cc2cnc(N)nc2N)cc(OC)c1OC [Trimethoprim] (20 µM),0.472

row,SMILES,growth
1,O=C1C(=O)c2ccccc2C(O)=C1C1CCC(c2ccc(Cl)cc2)CC1 (centres undefined) [Atovaquone] (20 µM),1.07
2,OC(c1cc(C(F)(F)F)nc2c(C(F)(F)F)cccc12)C1CCCCN1 (centres undefined) [Mefloquine hydrochloride] (20 µM),0.808
3,CC[C@]12CCCN3CCc4c(n(c5ccccc45)[C@@](O)(C(=O)OC)C1)[C@@H]32 [Vincamine] (20 µM),1.05
4,Cc1noc(NS(=O)(=O)c2ccc(N)cc2)c1C [Sulfisoxazole] (20 µM),1.02
5,Cc1ccc(NC(=O)c2ccc(CN3CCN(C)CC3)cc2)cc1Nc1nccc(-c2cccnc2)n1 [Imatinib] (20 µM),1.05
6,COc1cc2nc(N3CCN(C(=O)c4ccco4)CC3)nc(N)c2cc1OC [Prazosin hydrochloride] (20 µM),0.998
7,CCOC(=O)C1=C(COCCN)NC(C)=C(C(=O)OC)C1c1ccccc1Cl (centres undefined) [Amlodipine] (20 µM),1
8,CO/N=C(\C(=O)N[C@@H]1C(=O)N2C(C(=O)O)=C(C[N+]3(C)CCCC3)CS[C@H]12)c1csc(N)n1 [Cefepime hydrochloride] (20 µM),0.484
9,CCn1cc(C(=O)O)c(=O)c2cc(F)c(N3CCN(C)CC3)cc21 [Pefloxacin] (20 µM),0.198
10,CN(CCOc1ccc(NS(C)(=O)=O)cc1)CCc1ccc(NS(C)(=O)=O)cc1 [Dofetilide] (20 µM),1.03
11,O=C1C(CC[S+]([O-])c2ccccc2)C(=O)N(c2ccccc2)N1c1ccccc1 (centres undefined) [Sulfinpyrazone] (20 µM),1.04
12,CCOC(=O)C1=C(C)NC(C)=C(C(=O)OC)C1c1cccc(Cl)c1Cl (centres undefined) [Felodipine] (20 µM),1.04
13,COc1c(N2C[C@@H]3CCCN[C@@H]3C2)c(F)cc2c(=O)c(C(=O)O)cn(C3CC3)c12 [Moxifloxacin] (20 µM),0.193
14,C[C@H]1COc2c(N3CCN(C)CC3)c(F)cc3c(=O)c(C(=O)O)cn1c23 [Levofloxacin] (20 µM),0.11
15,NC(=O)c1cc[n+](CC2=C(C(=O)O)N3C(=O)[C@@H](NC(=O)C(c4ccccc4)S(=O)(=O)[O-])[C@H]3SC2)cc1 (some centres undefined) [Cefsulodin Sodium Salt Hydrate] (20 µM),1.02
16,CO[C@@]1(NC(=O)CSCC#N)C(=O)N2C(C(=O)O)=C(CSc3nnnn3C)CS[C@@H]21 [Cefmetazole sodium salt] (20 µM),1.16
17,CCN1CCN(C(=O)N[C@@H](C(=O)N[C@@H]2C(=O)N3C(C(=O)O)=C(CSc4nnnn4C)CS[C@H]23)c2ccc(O)cc2)C(=O)C1=O [Cefoperazone dihydrate] (20 µM),0.724
18,CC/C(=C(\c1ccccc1)c1ccc(OCCN(C)C)cc1)c1ccccc1 [Tamoxifen citrate] (20 µM),1.02
19,C#C[C@]1(O)CC[C@H]2[C@@H]3CCC4=CCCC[C@@H]4[C@H]3CC[C@@]21C [Lynestrenol] (20 µM),1.02
